Compounds without any hit were thinned out: in the full panel of roughly 79,000, 15% have a hit. A number with no mark means an inactive call. Active and inactive are the calls of the source. Rule as the data show it: active = growth inhibition above about 70%; inactive = the rest.
test: NCI Yeast Anticancer Drug Screen. Data for the CLN2oe strain (AID 163);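 also: 0% = growth of vehicle-only control cultures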; settings: S. cerevisiae CLN2oe strain, at 33.0 µM, stronger effect = higher value
How it was run: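 First, the altered yeast strain was treated with each compound; second, its growth was measured; finally, inhibition was derived by comparison with vehicle controls.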

Question: Which growth inhibition does the source give for `S=C(S)NN1CCOCC1` here?
Answer: 27%

Question: For `COc1cc2c3c(cccc3c1)C(=O)N(CCN(C)C)C2=O`, which growth inhibition is on record?
Answer: 34%

Question: For `COC(=O)C1=C(C)NC(C)=C(C(=O)OCCCN2CCC(c3ccccc3)(c3ccccc3)CC2)C1c1cccc([N+](=O)[O-])c1` (stereo not given), which growth inhibition is on record?
Answer: 98% (active)

Question: For `c1ccc2c(c1)Oc1cccc3cccc-2c13`, which growth inhibition is on record?
Answer: 14%

Question: With `CN(C)CCOc1ccc2c(c1)C/C(=C/c1ncc([N+](=O)[O-])n1C)C2=O` as the molecule, how does the growth inhibition read?
Answer: 27%

Question: Which growth inhibition does the source give for `Cc1ccc(CCC2=CCCc3c2ccc2ccccc32)cc1` here?
Answer: -5%

Question: Which growth inhibition does the source give for `CNC(=O)OCc1c(COC(=O)NC)c(-c2ccc(Cl)c(Cl)c2)n2c1CCC2` here?
Answer: 65%

Question: With `Clc1ccccc1C1OC1c1ccccc1Cl` (stereo not given) as the molecule, how does the growth inhibition read?
Answer: -1%

Question: For `O=[N+]([O-])c1cc(CCl)ccc1CCl`, which growth inhibition is on record?
Answer: 94% (active)

Question: With `O=C1C=CC(=O)c2c(O)c(Nc3ccc(OC(F)(F)F)cc3)c(Cl)c(O)c21` as the molecule, how does the growth inhibition read?
Answer: 12%

Question: Which growth inhibition does the source give for `S=c1[nH]nc(Nc2ccc(Cl)cc2)s1` here?
Answer: -11%

Question: For `Cn1ccnc1Oc1ccc(Cl)cc1`, which growth inhibition is on record?
Answer: 16%

Question: Which growth inhibition does the source give for `BrCc1cccc2ccc3cccc(CBr)c3c12` here?
Answer: -13%

Question: For `O=C1c2ccccc2-c2nc3ccccc3nc21`, which growth inhibition is on record?
Answer: -9%

Question: With `CCCCCCCCCCCCCCCCCCNC` as the molecule, how does the growth inhibition read?
Answer: -4%

Question: For `Oc1ccc(NCn2c(=S)sc3ccccc32)cc1`, which growth inhibition is on record?
Answer: 34%

Question: Which growth inhibition does the source give for `O=C1C2CC[C@@H]3C(=O)C(Cl)(Cl)[C@@H]3CCC2C1(Cl)Cl` (stereo not given in full) here?
Answer: 10%

Question: With `CC[n+]1ccc2c(C)c3[nH]c4ccc(O)cc4c3c(C)c2c1` as the molecule, how does the growth inhibition read?
Answer: 26%

Question: Which growth inhibition does the source give for `Cc1ccc(-n2cc(-c3ccc(Cl)cc3)c(C#N)c2N)cc1` here?
Answer: -7%

Question: With `CC(=O)[O][Bi]([c]1ccccc1)[c]1ccccc1` as the molecule, how does the growth inhibition read?
Answer: 80% (active)

Question: With `CC1=C(SCCO)C(=O)c2ccccc2C1=O` as the molecule, how does the growth inhibition read?
Answer: 12%

Question: For `C/C(=N\O)C1CC2C=C(C#N)C1N(Cc1ccccc1)C2` (stereo not given), which growth inhibition is on record?
Answer: -2%

Question: For `CC(Br)C(=O)c1ccc2cc(Br)c3ccccc3c2c1` (stereo not given), which growth inhibition is on record?
Answer: -4%

Question: Which growth inhibition does the source give for `Nc1nc(-c2cccnc2)cc(-c2cc(-c3cccnc3)nc(N)n2)n1` here?
Answer: 1%

Question: For `CC(C)=CC(=O)O[C@@H]1CC(C)(C)CC2C3=CCC4[C@]56CC[C@](O)(OC5)C(C)(C)C6CC[C@@]4(C)C3(C)CC[C@]21C(=O)O` (stereo not given in full), which growth inhibition is on record?
Answer: 95% (active)

Question: Which growth inhibition does the source give for `CCC(C)COC(=O)c1ccc(N=Cc2ccc(C=Nc3ccc(C(=O)OCC(C)CC)cc3)cc2)cc1` (stereo not given) here?
Answer: -1%

Question: Which growth inhibition does the source give for `Oc1cccc2c(Cl)ccnc12` here?
Answer: 93% (active)

Question: Which growth inhibition does the source give for `O=C(O)c1cccc(-c2c3ccc(=O)cc-3oc3cc(O)ccc23)c1` here?
Answer: 61%

Question: For `CN(CCc1ccccn1)c1ccc2c(c1)Cc1ccccc1-2`, which growth inhibition is on record?
Answer: -16%

Question: Which growth inhibition does the source give for `Cc1cc(S(=O)(=O)/N=C(/NN)NNc2cccc(C(F)(F)F)n2)c(S)cc1Cl` here?
Answer: -12%

Question: For `O=C1C2C(C(=O)N1c1ccc(OCc3ccccc3)cc1)C1c3ccccc3C2C2CCCCN21` (stereo not given), which growth inhibition is on record?
Answer: -12%

Question: For `Nc1ccccc1CC(O)C(=O)O` (stereo not given), which growth inhibition is on record?
Answer: 25%

Question: Which growth inhibition does the source give for `O=C(O)C1CCCCC1c1c2ccc(=O)c(O)c-2oc2c(O)c(O)ccc12` (stereo not given) here?
Answer: 67%

Question: With `Cc1ccc2ccc(O)cc2c1` as the molecule, how does the growth inhibition read?
Answer: -17%

Question: With `O=C1C(=O)c2ccccc2C=C1[N+](=O)[O-]` as the molecule, how does the growth inhibition read?
Answer: 17%

Question: For `COC(=O)c1ccc(NCC2=CC(=O)C=CC2=O)cc1O`, which growth inhibition is on record?
Answer: 96% (active)

Question: For `C(CCSC1=NCCN1)CSC1=NCCN1` (tested in a mixture with another compound), which growth inhibition is on record?
Answer: 97% (active)

Question: Which growth inhibition does the source give for `N#Cc1c(N)[nH]c2ccc(Sc3ccccc3)cc12` here?
Answer: 95% (active)

Question: For `CCNc1nnc(CSc2nc(-c3ccccc3)c(-c3ccccc3)[nH]2)s1`, which growth inhibition is on record?
Answer: 85% (active)

Question: For `CC[C@@]1(O)C(=O)OCc2c1cc1n(c2=O)Cc2cc3c(N)cccc3nc2-1`, which growth inhibition is on record?
Answer: 22%

same assay, conditions: S. cerevisiae CLN2oe strain, at 100.0 µM, stronger effect = higher value

Question: Which growth inhibition does the source give for `S=C(S)NN1CCOCC1` here?
Answer: 42%

Question: For `COc1cc2c3c(cccc3c1)C(=O)N(CCN(C)C)C2=O`, which growth inhibition is on record?
Answer: 21%

Question: For `COC(=O)C1=C(C)NC(C)=C(C(=O)OCCCN2CCC(c3ccccc3)(c3ccccc3)CC2)C1c1cccc([N+](=O)[O-])c1` (stereo not given), which growth inhibition is on record?
Answer: 84% (active)

Question: With `c1ccc2c(c1)Oc1cccc3cccc-2c13` as the molecule, how does the growth inhibition read?
Answer: 18%

Question: Which growth inhibition does the source give for `CN(C)CCOc1ccc2c(c1)C/C(=C/c1ncc([N+](=O)[O-])n1C)C2=O` here?
Answer: 64%

Question: With `Cc1ccc(CCC2=CCCc3c2ccc2ccccc32)cc1` as the molecule, how does the growth inhibition read?
Answer: 9%

Question: For `CNC(=O)OCc1c(COC(=O)NC)c(-c2ccc(Cl)c(Cl)c2)n2c1CCC2`, which growth inhibition is on record?
Answer: 98% (active)

Question: Which growth inhibition does the source give for `Clc1ccccc1C1OC1c1ccccc1Cl` (stereo not given) here?
Answer: 8%

Question: For `O=[N+]([O-])c1cc(CCl)ccc1CCl`, which growth inhibition is on record?
Answer: 97% (active)

Question: For `O=C1C=CC(=O)c2c(O)c(Nc3ccc(OC(F)(F)F)cc3)c(Cl)c(O)c21`, which growth inhibition is on record?
Answer: 83% (active)

Question: With `S=c1[nH]nc(Nc2ccc(Cl)cc2)s1` as the molecule, how does the growth inhibition read?
Answer: 73% (active)

Question: For `Cn1ccnc1Oc1ccc(Cl)cc1`, which growth inhibition is on record?
Answer: 93% (active)

Question: Which growth inhibition does the source give for `BrCc1cccc2ccc3cccc(CBr)c3c12` here?
Answer: -12%

Question: For `O=C1c2ccccc2-c2nc3ccccc3nc21`, which growth inhibition is on record?
Answer: 34%

Question: For `CCCCCCCCCCCCCCCCCCNC`, which growth inhibition is on record?
Answer: 77% (active)

Question: With `Oc1ccc(NCn2c(=S)sc3ccccc32)cc1` as the molecule, how does the growth inhibition read?
Answer: 97% (active)

Question: With `O=C1C2CC[C@@H]3C(=O)C(Cl)(Cl)[C@@H]3CCC2C1(Cl)Cl` (stereo not given in full) as the molecule, how does the growth inhibition read?
Answer: 20%

Question: With `CC[n+]1ccc2c(C)c3[nH]c4ccc(O)cc4c3c(C)c2c1` as the molecule, how does the growth inhibition read?
Answer: 41%

Question: Which growth inhibition does the source give for `Cc1ccc(-n2cc(-c3ccc(Cl)cc3)c(C#N)c2N)cc1` here?
Answer: -4%

Question: Which growth inhibition does the source give for `CC(=O)[O][Bi]([c]1ccccc1)[c]1ccccc1` here?
Answer: 91% (active)

Question: For `CC1=C(SCCO)C(=O)c2ccccc2C1=O`, which growth inhibition is on record?
Answer: 14%

Question: With `C/C(=N\O)C1CC2C=C(C#N)C1N(Cc1ccccc1)C2` (stereo not given) as the molecule, how does the growth inhibition read?
Answer: -2%

Question: Which growth inhibition does the source give for `CC(Br)C(=O)c1ccc2cc(Br)c3ccccc3c2c1` (stereo not given) here?
Answer: -1%

Question: Which growth inhibition does the source give for `Nc1nc(-c2cccnc2)cc(-c2cc(-c3cccnc3)nc(N)n2)n1` here?
Answer: 1%

Question: For `CC(C)=CC(=O)O[C@@H]1CC(C)(C)CC2C3=CCC4[C@]56CC[C@](O)(OC5)C(C)(C)C6CC[C@@]4(C)C3(C)CC[C@]21C(=O)O` (stereo not given in full), which growth inhibition is on record?
Answer: 93% (active)

Question: For `CCC(C)COC(=O)c1ccc(N=Cc2ccc(C=Nc3ccc(C(=O)OCC(C)CC)cc3)cc2)cc1` (stereo not given), which growth inhibition is on record?
Answer: 0%

Question: Which growth inhibition does the source give for `Oc1cccc2c(Cl)ccnc12` here?
Answer: 97% (active)

Question: For `O=C(O)c1cccc(-c2c3ccc(=O)cc-3oc3cc(O)ccc23)c1`, which growth inhibition is on record?
Answer: 96% (active)

Question: With `CN(CCc1ccccn1)c1ccc2c(c1)Cc1ccccc1-2` as the molecule, how does the growth inhibition read?
Answer: -5%

Question: For `Cc1cc(S(=O)(=O)/N=C(/NN)NNc2cccc(C(F)(F)F)n2)c(S)cc1Cl`, which growth inhibition is on record?
Answer: 3%

Question: Which growth inhibition does the source give for `O=C1C2C(C(=O)N1c1ccc(OCc3ccccc3)cc1)C1c3ccccc3C2C2CCCCN21` (stereo not given) here?
Answer: 56%

Question: Which growth inhibition does the source give for `Nc1ccccc1CC(O)C(=O)O` (stereo not given) here?
Answer: 42%

Question: With `O=C(O)C1CCCCC1c1c2ccc(=O)c(O)c-2oc2c(O)c(O)ccc12` (stereo not given) as the molecule, how does the growth inhibition read?
Answer: 86% (active)

Question: Which growth inhibition does the source give for `Cc1ccc2ccc(O)cc2c1` here?
Answer: 83% (active)

Question: Which growth inhibition does the source give for `O=C1C(=O)c2ccccc2C=C1[N+](=O)[O-]` here?
Answer: 23%

Question: Which growth inhibition does the source give for `COC(=O)c1ccc(NCC2=CC(=O)C=CC2=O)cc1O` here?
Answer: 93% (active)

Question: For `C(CCSC1=NCCN1)CSC1=NCCN1` (tested in a mixture with another compound), which growth inhibition is on record?
Answer: 98% (active)

Question: With `N#Cc1c(N)[nH]c2ccc(Sc3ccccc3)cc12` as the molecule, how does the growth inhibition read?
Answer: 96% (active)

Question: Which growth inhibition does the source give for `CCNc1nnc(CSc2nc(-c3ccccc3)c(-c3ccccc3)[nH]2)s1` here?
Answer: 76% (active)

Question: For `CC[C@@]1(O)C(=O)OCc2c1cc1n(c2=O)Cc2cc3c(N)cccc3nc2-1`, which growth inhibition is on record?
Answer: 13%

Source: PubChem BioAssay (NCI)
